# Reference: PubChem BioAssay AID1159580 (chemical genetic matrix, 2015)
# Hit rate of the full screen: of about 5,500 compounds, about 2,000 (36%) were called active. About 18% were inconclusive and are not listed. The list shows a part of the results. Unmarked numbers belong to inactive results. No stated cut-off is given here; in the data, active means normalized growth mostly below about 0.91 (no sharp cut-off); inconclusive means no clear call, values can overlap the other calls; inactive means mostly above about 0.92.
# Test: chemical genetic growth profiling, strain panel (AID 1159580);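 further: tested at 20 µM; growth read once vehicle control cultures reached saturation at 30 °C; 1 = growth at the plate median or of vehicle wells; lower values mean less growth of the strain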
# Conditions: S. cerevisiae deletion strains, growth OD
smiles,measurement,setting,value
CCN1CCN(c2cc3c(cc2F)c(=O)c(C(=O)O)cn3C2CC2)CC1,normalized growth,"locus YAL021C, strain ccr4, hits give low values",1.04
same,normalized growth,"locus YAL026C, strain drs2, hits give low values",1.01
same,normalized growth,"locus YAL030W, strain snc1, hits give low values",1.01
same,normalized growth,"locus YBL061C, strain skt5, hits give low values",1.01
same,normalized growth,"locus YBR009C, strain hhf1, hits give low values",1
same,normalized growth,"locus YBR023C, strain chs3, hits give low values",1.01
same,normalized growth,"locus YBR171W, strain sec66, hits give low values",1.02
same,normalized growth,"locus YBR231C, strain swc5, hits give low values",1.02
same,normalized growth,"locus YBR279W, strain paf1, hits give low values",1.01
same,normalized growth,"locus YCL011C, strain gbp2, hits give low values",1.01
same,normalized growth,"locus YCL016C, strain dcc1, hits give low values",0.997
same,normalized growth,"locus YCL061C, strain MRC1, hits give low values",1.01
same,normalized growth,"locus YCL069W, strain vba3, hits give low values",1.01
same,normalized growth,"locus YCR088W, strain abp1, hits give low values",1.01
same,normalized growth,"locus YDL005C, strain med2, hits give low values",1.02
same,normalized growth,"locus YDL040C, strain nat1, hits give low values",1.01
same,normalized growth,"locus YDR001C, strain nth1, hits give low values",1.01
same,normalized growth,"locus YDR069C, strain doa4, hits give low values",1
same,normalized growth,"locus YDR137W, strain rgp1, hits give low values",0.969
same,normalized growth,"locus YDR159W, strain sac3, hits give low values",1.01
same,normalized growth,"locus YDR195W, strain ref2",1.04
same,normalized growth,"locus YDR297W, strain sur2, hits give low values",1.01
same,normalized growth,"locus YDR334W, strain swr1, hits give low values",1.02
same,normalized growth,"locus YDR335W, strain msn5, hits give low values",1.03
same,normalized growth,"locus YDR392W, strain spt3, hits give low values",1
same,normalized growth,"locus YEL003W, strain gim4, hits give low values",1.01
same,normalized growth,"locus YEL037C, strain rad23, hits give low values",1.01
same,normalized growth,"locus YEL061C, strain CIN8 (second series), hits give low values",1.02
same,normalized growth,"locus YER015W, strain faa2, hits give low values",1.01
same,normalized growth,"locus YER016W, strain bim1, hits give low values",0.995
same,normalized growth,"locus YER111C, strain swi4, hits give low values",1.02
same,normalized growth,"locus YER155C, strain BEM2 (second series), hits give low values",1.01
same,normalized growth,"locus YFR010W, strain ubp6, hits give low values",1.01
same,normalized growth,"locus YGL167C, strain pmr1, hits give low values",1.02
same,normalized growth,"locus YGL173C, strain kem1, hits give low values",1
same,normalized growth,"locus YGL227W, strain vid30, hits give low values",1.01
same,normalized growth,"locus YGL240W, strain doc1, hits give low values",0.997
same,normalized growth,"locus YGL253W, strain hxk2, hits give low values",1.01
same,normalized growth,"locus YHR013C, strain ard1, hits give low values",1.04
same,normalized growth,"locus YHR027C, strain rpn1, hits give low values",1.02
same,normalized growth,"locus YHR030C, strain SLT2, hits give low values",0.992
same,normalized growth,"locus YHR079C, strain IRE1, hits give low values",0.986
same,normalized growth,"locus YHR142W, strain chs7, hits give low values",1.02
same,normalized growth,"locus YJL092W, strain hpr5, hits give low values",1.01
same,normalized growth,"locus YJL095W, strain BCK1 (second series), hits give low values",1.02
same,normalized growth,"locus YJL095W, strain BCK1, hits give low values",0.995
same,normalized growth,"locus YJL115W, strain asf1, hits give low values",0.989
same,normalized growth,"locus YJL129C, strain trk1, hits give low values",1.03
same,normalized growth,"locus YJL154C, strain vps35, hits give low values",1.02
same,normalized growth,"locus YJL164C, strain tpk1, hits give low values",1.01
same,normalized growth,"locus YJL166W, strain qcr8, hits give low values",1
same,normalized growth,"locus YJL187C, strain SWE1, hits give low values",1.01
same,normalized growth,"locus YJR066W, strain TOR1, hits give low values",0.962
same,normalized growth,"locus YKL160W, strain elf1, hits give low values",1
same,normalized growth,"locus YKR026C, strain gcn3, hits give low values",1.01
same,normalized growth,"locus YKR091W, strain srl3, hits give low values",1
same,normalized growth,"locus YLL001W, strain dnm1, hits give low values",1.02
same,normalized growth,"locus YLL026W, hits give low values",1
same,normalized growth,"locus YLL041C, strain sdh2, hits give low values",1.01
same,normalized growth,"locus YLR027C, strain aat2, hits give low values",1.01
same,normalized growth,"locus YLR113W, strain HOG1, hits give low values",1.03
same,normalized growth,"locus YLR221C, strain rsa3, hits give low values",1.01
same,normalized growth,"locus YLR258W, strain gsy2, hits give low values",1.01
same,normalized growth,"locus YLR262C, strain YPT6 (second series), hits give low values",0.962
same,normalized growth,"locus YLR320W, strain mms22, hits give low values",0.854 (active)
same,normalized growth,"locus YLR342W, strain FKS1, hits give low values",1.02
same,normalized growth,"locus YLR357W, strain rsc2, hits give low values",0.994
same,normalized growth,"locus YLR370C, strain arc18, hits give low values",1.02
same,normalized growth,"locus YLR384C, strain iki3, hits give low values",1
same,normalized growth,"locus YML120C, strain ndi1, hits give low values",1.01
same,normalized growth,"locus YMR058W, strain fet3, hits give low values",1.01
same,normalized growth,"locus YMR125W, strain sto1, hits give low values",1.02
same,normalized growth,"locus YMR129W, hits give low values",1.01
same,normalized growth,"locus YMR205C, strain PFK2, hits give low values",1
same,normalized growth,"locus YMR231W, strain pep5, hits give low values",1.02
same,normalized growth,"locus YNL071W, strain lat1, hits give low values",1.02
same,normalized growth,"locus YNL183C, strain NPR1, hits give low values",0.935
same,normalized growth,"locus YNL209W, strain ssb2, hits give low values",1.03
same,normalized growth,"locus YNL248C, strain rpa49, hits give low values",1.01
same,normalized growth,"locus YNL322C, strain KRE1 (second series), hits give low values",1
same,normalized growth,"locus YNR049C, strain mso1, hits give low values",1.01
same,normalized growth,"locus YOR001W, strain rrp6, hits give low values",1.01
same,normalized growth,"locus YOR070C, strain gyp1, hits give low values",1.02
same,normalized growth,"locus YOR080W, strain dia2, hits give low values",0.992
same,normalized growth,"locus YOR083W, strain WHI5, hits give low values",1.01
same,normalized growth,"locus YOR106W, strain vam3, hits give low values",0.994
same,normalized growth,"locus YOR231W, strain MKK1, hits give low values",0.981
same,normalized growth,"locus YOR265W, strain rbl2, hits give low values",1.01
same,normalized growth,"locus YOR270C, strain vph1, hits give low values",1.03
same,normalized growth,"locus YOR290C, strain snf2, hits give low values",0.957
same,normalized growth,"locus YPL051W, strain arl3, hits give low values",1.01
same,normalized growth,"locus YPL078C, strain atp4, hits give low values",1.02
same,normalized growth,"locus YPL106C, strain sse1, hits give low values",0.998
same,normalized growth,"locus YPL240C, strain hsp82, hits give low values",1.01
same,normalized growth,"locus YPL256C, strain CLN2, hits give low values",0.986
